Over roughly 68,000 sequences, “fluorescence intensity (a.u.)” has its median near 9,100; the highest 2% begin near 16,000. The sample holds the highest values, similar sequences and a random draw of the others, so the mix is not that of the screen.

OsWRKY34, sequence (Q0JBA9 entry or part of it): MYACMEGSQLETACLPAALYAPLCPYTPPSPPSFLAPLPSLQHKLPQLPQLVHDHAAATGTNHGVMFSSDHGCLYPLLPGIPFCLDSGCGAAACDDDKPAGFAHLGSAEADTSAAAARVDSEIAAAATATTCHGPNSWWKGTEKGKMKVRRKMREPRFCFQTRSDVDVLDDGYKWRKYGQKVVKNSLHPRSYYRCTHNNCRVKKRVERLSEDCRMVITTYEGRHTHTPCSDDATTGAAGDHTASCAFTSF

For this test, the target named is OsWRKY34 (Oryza sativa, UniProt Q0JBA9 1-250). Nature of the test: protein-binding microarray (RPBM); PBS, 2% BSA, 51.3 ng/ul salmon testes DNA, 50 uM zinc acetate, 200 nM TF, 25 C, 1 h; high values mean tight binding. Particulars: protein: recombinant; tags: N-terminal polyhistidine and DsRed monomer fusion (pET32a); label: CyDye5-dUTP incorporated in the synthesized complementary strand; 3' TTTTT single-stranded linker to array surface; dsDNA, one strand shown. Summed up:
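Binding signal is defined as the fluorescence intensity of each feature in arbitrary units, read on an Axon 4000B scanner. Transcription factors with N-terminal polyhistidine and DsRed fusions came from E. coli BL21-CodonPlus and were purified on Ni–NTA. They were incubated at 200 nM for 1 h at 25 °C on a custom Agilent array that had been made double-stranded with Cy5-dUTP, with 50 µM zinc acetate present, and the array was washed.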
Consider “GTGGTCCGGTGGTGGGGTGATGGGGCGTGGCGGTTCTGTCCGGAGTCACCTAGTGCAG”, for which the binding signal is 15400 fluorescence intensity (a.u.). The result for “CTGTTCCGCCACCTACCACCGAGCCGTTGTCTCCCATGACCGGAGTCACCTAGTGCAG” reads 10100 fluorescence intensity (a.u.); that for “TTTGTTCTCTTTTATATGTAACACTTGCATATTTACCTTCCGGAGTCACCTAGTGCAG”, 8980 fluorescence intensity (a.u.).

In the case of “TTATACTCCCTCCGTTTCGAAATGTTTGACGCCGTTGACTCGGAGTCACCTAGTGCAG”, the binding signal is 11400 fluorescence intensity (a.u.).

For “CCATCATCTCTCGATCCATCTCCAGCAAGTTACCTATAAACGGAGTCACCTAGTGCAG”, the binding signal is 9580 fluorescence intensity (a.u.). As for “ACCGAAAGTTCAATTTGGTCCTTTACATTTTATTTTGTCCCGGAGTCACCTAGTGCAG”, the binding signal is 8240 fluorescence intensity (a.u.). As for “TATGTGCTAAAAAGTCAACGGTGTCAAACATTTCGAAACGCGGAGTCACCTAGTGCAG”, the figure is 14000 fluorescence intensity (a.u.); as for “ATTCTGTATTTATTGTTTGCTGCATTCAGTTTGATTGGTTCGGAGTCACCTAGTGCAG”, 13900 fluorescence intensity (a.u.). The result for “TTCTTTCCGTTGTGCTTGCTGCTTTTCTCTACTACCTTTTCGGAGTCACCTAGTGCAG” reads 9900 fluorescence intensity (a.u.). As for “CTGGCACTTGGCACTTGGTTAATTCCACTCACTCATCACTCGGAGTCACCTAGTGCAG”, the figure is 8260 fluorescence intensity (a.u.); as for “TGCTTGTTCCGGTTCCTTCCCAACCCTTTTGCAAGAACACCGGAGTCACCTAGTGCAG”, 9120 fluorescence intensity (a.u.).

As for “CTCCCTCTATCAAAAAAATGTTTGACGCCGTTGACTTTTTCGGAGTCACCTAGTGCAG”, the binding signal was 25600 fluorescence intensity (a.u.). In the case of “ACGCACCAAAACACACGATCCTCTCGGATAAATCACAGCCCGGAGTCACCTAGTGCAG”, the binding signal is 27500 fluorescence intensity (a.u.). The result for “CAGGTGGACGGCGGTGGTGGTGGTGGTGGTGGCGGCGATGCGGAGTCACCTAGTGCAG” reads 17000 fluorescence intensity (a.u.).

Take “CCTTTCCTAAGTCTCTGTTTTAACATCTCTATTGGGGCATCGGAGTCACCTAGTGCAG”: the binding signal is 8940 fluorescence intensity (a.u.). For “GGGGAGGCGGGTGGGGTTGAGGAGGTCGGTGGCCTCGGCGCGGAGTCACCTAGTGCAG”, the binding signal was 12300 fluorescence intensity (a.u.). As for “ATTTTCAAAATATTTGACACTGTTGACTTTTTAGTACATACGGAGTCACCTAGTGCAG”, the figure is 9840 fluorescence intensity (a.u.); as for “CCAAGCGCCCGCCGCCTCGCTCCCTCCTCTTCCTTGACCTCGGAGTCACCTAGTGCAG”, 35200 fluorescence intensity (a.u.). As for “CAGTTTCCACCCTGGGTGGGGTGGGGCCCACCTGTCGGGGCGGAGTCACCTAGTGCAG”, the figure is 9940 fluorescence intensity (a.u.). As for “TAGGGTTTGGTTGGGTTTTTGGGTGTTTTCAGACGGAGAGCGGAGTCACCTAGTGCAG”, the figure is 12800 fluorescence intensity (a.u.). In the case of “TGCCTCCTTTTGTTTTGCGTCTCCTTATCAGAGTGGATTGCGGAGTCACCTAGTGCAG”, the binding signal is 8350 fluorescence intensity (a.u.). Turning to “CCCAGGTAGGATATGTGTATGTGTTTATATGGGTGAGTCTCGGAGTCACCTAGTGCAG”, the binding signal was 9300 fluorescence intensity (a.u.). The result for “GACCTGTCTACCGCCGCCCTAGTGACTAATGTTGACCACACGGAGTCACCTAGTGCAG” reads 12000 fluorescence intensity (a.u.); that for “GCGGAGGAGGTGGTGGTGGTGGAGGAGGAGGAGGCCAAGGCGGAGTCACCTAGTGCAG”, 19300 fluorescence intensity (a.u.). As for “CCTTCTTGTCCTGCTCCCGCGCCGGCTCCGACCGGGTCCTCGGAGTCACCTAGTGCAG”, the figure is 8600 fluorescence intensity (a.u.); as for “GGGCGCGATGGGTTGGGGTGTGTTTCCGTGGATTGATGACCGGAGTCACCTAGTGCAG”, 21100 fluorescence intensity (a.u.); as for “GACTTTTTTAAACATATTTGACCGTTCGTTTTATTCAAAACGGAGTCACCTAGTGCAG”, 8190 fluorescence intensity (a.u.). “GGCGTTATATCTGGTTTTGTGGCTGAGGGAGGTAATTTAGCGGAGTCACCTAGTGCAG”: the binding signal is 11700 fluorescence intensity (a.u.). The result for “AGGAGGTGTAGTAGGGTAGTGTAGGAGGTGTAGTGGAGTACGGAGTCACCTAGTGCAG” reads 8450 fluorescence intensity (a.u.); that for “ATCCGTTGCCCTCGCTCCTATAACTGCGTTGACATGTCGCCGGAGTCACCTAGTGCAG”, 9550 fluorescence intensity (a.u.). The result for “GTGGCGACTGTTATCCCTAATTTTGCGGACTTGCTCTGATCGGAGTCACCTAGTGCAG” reads 9800 fluorescence intensity (a.u.).

“GCGAACCGCGAATACAATAGCCGGCGCCCCGCGCGTACACCGGAGTCACCTAGTGCAG”: the binding signal is 8070 fluorescence intensity (a.u.). As for “CTCGCCTGACCCTGTCAAACGCCGGGCCGCGGACCCCGCCCGGAGTCACCTAGTGCAG”, the figure is 8970 fluorescence intensity (a.u.); as for “TATCTTGCCTAGCATATTGTCCGTGCGTTATTGCGATTTTCGGAGTCACCTAGTGCAG”, 10500 fluorescence intensity (a.u.). As for “CGTACCTTCTCTGTTGAATCTCCTGTTCGCTTTTCTGTTACGGAGTCACCTAGTGCAG”, the figure is 9160 fluorescence intensity (a.u.). As for “CGCTCACTCGTCTCCTCTCGGTTTCTTTCTCTCTCTCTCTCGGAGTCACCTAGTGCAG”, the figure is 8160 fluorescence intensity (a.u.); as for “TCCGTAAATCCAACATGGCACTATTACCGCCGGCTTAAATCGGAGTCACCTAGTGCAG”, 56000 fluorescence intensity (a.u.).

Take “GGGTGACGGGAGCAGCGGCGCGCGGGTGGTGGGGCTTGGACGGAGTCACCTAGTGCAG”: the binding signal is 10700 fluorescence intensity (a.u.). As for “ATATTTGACCGTTTGTCTTTTTCAAAAACTTTTGTGAAATCGGAGTCACCTAGTGCAG”, the figure is 9920 fluorescence intensity (a.u.). On to “CACCGTTGACTTTTTCTCACATGTTTGACCATTCGTCTTACGGAGTCACCTAGTGCAG”, for which the binding signal was 48400 fluorescence intensity (a.u.). On to “TTGACTTTTTATTAACGTTTGACCATTTGTTTTATTTAAACGGAGTCACCTAGTGCAG”, for which the binding signal is 12000 fluorescence intensity (a.u.). On to “AATCTTCTAACCACCGTACGTTCTCCTCGCACTATAAATACGGAGTCACCTAGTGCAG”, for which the binding signal is 11500 fluorescence intensity (a.u.). As for “TCTTGATTGGTTGTTTTGGTTTGTTTCTTATTTATGTTTGCGGAGTCACCTAGTGCAG”, the figure is 8920 fluorescence intensity (a.u.).
